This note sets out measurements from PubChem BioAssay (EPA / NIEHS).

Inconclusive results are not listed. Calls of active or inactive are those of the source. How the source made its calls: active means hit-call score of the fitted dose curve at least 0.9, where 1 is the maximum; inconclusive means response in the unintended direction; inactive means score below 0.9.

rat Adrenergic, Alpha 1A Receptor (Adra1A), Adra1a (gene 29412), sequence (P43140 whole entry, looked up): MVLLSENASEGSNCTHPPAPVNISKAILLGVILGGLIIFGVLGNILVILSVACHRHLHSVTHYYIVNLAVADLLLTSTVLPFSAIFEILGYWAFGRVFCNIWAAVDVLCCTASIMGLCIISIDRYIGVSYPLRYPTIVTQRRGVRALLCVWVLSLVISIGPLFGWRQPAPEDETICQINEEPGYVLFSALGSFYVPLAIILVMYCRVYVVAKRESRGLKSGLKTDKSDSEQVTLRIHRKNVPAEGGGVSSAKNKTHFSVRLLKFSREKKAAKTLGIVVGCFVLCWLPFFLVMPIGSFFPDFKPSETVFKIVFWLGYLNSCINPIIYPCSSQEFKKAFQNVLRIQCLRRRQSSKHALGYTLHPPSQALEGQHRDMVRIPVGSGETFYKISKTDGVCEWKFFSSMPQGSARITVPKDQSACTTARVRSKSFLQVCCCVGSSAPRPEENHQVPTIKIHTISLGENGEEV
guinea pig Serotonin, 5-Hydroxytryptamine Receptor 4 (5HT4), HTR4 (gene 100135548), sequence (O70528 whole entry, looked up): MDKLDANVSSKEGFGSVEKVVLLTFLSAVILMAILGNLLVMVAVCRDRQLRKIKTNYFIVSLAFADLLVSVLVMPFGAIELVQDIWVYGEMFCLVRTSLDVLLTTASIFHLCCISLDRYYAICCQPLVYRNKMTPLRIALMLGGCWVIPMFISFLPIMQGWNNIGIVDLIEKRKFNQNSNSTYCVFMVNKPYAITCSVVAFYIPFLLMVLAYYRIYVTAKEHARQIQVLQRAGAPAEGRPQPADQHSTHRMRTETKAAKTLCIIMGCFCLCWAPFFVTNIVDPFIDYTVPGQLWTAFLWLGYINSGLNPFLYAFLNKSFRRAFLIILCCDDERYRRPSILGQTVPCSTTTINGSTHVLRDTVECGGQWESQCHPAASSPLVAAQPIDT
rat Serotonin, 5-Hydroxytryptamine Receptor (5HT), Non-Selective Binding, Htr1a (gene 24473), sequence (P19327 whole entry, looked up): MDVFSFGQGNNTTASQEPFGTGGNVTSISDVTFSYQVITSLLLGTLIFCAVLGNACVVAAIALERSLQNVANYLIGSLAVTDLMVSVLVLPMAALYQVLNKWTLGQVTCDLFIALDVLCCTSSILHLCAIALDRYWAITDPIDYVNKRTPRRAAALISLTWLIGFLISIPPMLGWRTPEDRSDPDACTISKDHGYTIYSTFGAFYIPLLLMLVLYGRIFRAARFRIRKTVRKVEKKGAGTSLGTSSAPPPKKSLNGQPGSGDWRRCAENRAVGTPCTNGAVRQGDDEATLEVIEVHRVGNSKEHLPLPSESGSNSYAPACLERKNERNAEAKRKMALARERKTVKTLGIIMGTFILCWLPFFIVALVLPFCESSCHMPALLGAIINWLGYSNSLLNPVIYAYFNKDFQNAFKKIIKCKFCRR

One assay addresses guinea pig Serotonin, 5-Hydroxytryptamine Receptor 4 (5HT4), HTR4 (gene 100135548) (UniProt O70528). Put plainly: NVS_GPCR_g5HT4: NovaScreen (NVS) G Protein-Coupled Receptor Assay for guinea pig Serotonin, 5-Hydroxytryptamine Receptor 4 (5HT4) (AID 2283294). An outline of the steps:
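Guinea pig striatal membranes; radioligand competitive displacement, filtration and scintillation counting after 1 h. Primary screen in duplicate at 25 uM; actives then tested in concentration series; loss of binding signal fitted relative to DMSO.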
As usually defined, the AC50 is the concentration giving half of the maximal activity seen. For the molecule `COc1cc(C(C)C)c2c(c1)S(=O)(=O)N(COc1cc(=O)n3cccc(OCCN4CCCCC4)c3n1)C2=O`, the half-maximal activity concentration (AC50) was 1.38 µM (active).
In the case of `Cc1ccc(S(=O)(=O)NC(=O)NN2CCCCCC2)cc1`, the result was inactive.
In the case of `O=S(=O)(O)c1ccc(N=Nc2c(O)ccc3cc(S(=O)(=O)O)ccc23)cc1`, the AC50 was 35.6 µM (active).
Consider `CCCCCCCCCC`, for which the outcome was inactive.
As to `CCCCOC(=O)c1ccccc1`, the molecule was called inactive.
`CC(C)C(=O)Nc1ccc([N+](=O)[O-])c(C(F)(F)F)c1`: the AC50 is 6.71 µM (active).
Regarding `C[C@@H](Oc1ccc(CNC(=O)c2cccnc2Oc2ccc3c(c2)OCO3)c(F)c1)C(=O)O`, the outcome was inactive.
For `Cc1nccn1-c1ccc(Sc2cccc(C3(C(N)=O)CCOCC3)c2)cc1`, the result was inactive.
With `CCN(CC)C(=S)SSC(=S)N(CC)CC`, the AC50 is 19 µM (active).
Take `C=CCc1cc(S(=O)(=O)c2ccc(O)c(CC=C)c2)ccc1O`: the AC50 was 10 µM (active).
On to `O=C(O)c1cccc(C[C@@H]2COc3ccc(OCc4nc5cc(F)ccc5s4)cc3[C@@H]2O)c1`, for which the result was inactive.
As for `c1ccc(C(O[C@@H]2CCCN(CCc3ccc4c(c3)OCO4)C2)c2ccccc2)cc1`, the AC50 was 3.4 µM (active).

The next assay addresses rat Serotonin, 5-Hydroxytryptamine Receptor (5HT), Non-Selective Binding, Htr1a (gene 24473) (UniProt P19327). Put plainly: NVS_GPCR_r5HT_NonSelective: NovaScreen (NVS) G Protein-Coupled Receptor Assay for rat Serotonin, 5-Hydroxytryptamine Receptor (5HT), Non-Selective Binding (AID 2283295). In outline: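 Radioligand displacement on rat cortical membranes, 1 h incubation, filter-based scintillation counting. Primary duplicates at 25 uM, actives retested in concentration series; loss of signal fitted against DMSO as baseline.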
Regarding `CCn1nc(C)c2c1C(=O)NCC(c1ccc(O)cc1)=N2`, the call was inactive.
The same measure, in the same setting: then `O=c1[nH]cnc2c1ncn2[C@H]1CC[C@@H](CO)O1`, with “inactive”.
Regarding `c1ccc(C(O[C@@H]2CCCN(CCc3ccc4c(c3)OCO4)C2)c2ccccc2)cc1`, the AC50 is 5.63 µM (active).
In the case of `Cc1ncc([C@@H](CCCCCCc2ccc3c(n2)NCCC3)CC(=O)O)cn1`, the molecule was called inactive.

The next assay addresses rat Adrenergic, Alpha 1A Receptor (Adra1A), Adra1a (gene 29412) (UniProt P43140). Put plainly: NVS_GPCR_rAdra1A: NovaScreen (NVS) G Protein-Coupled Receptor Assay for rat Adrenergic, Alpha 1A Receptor (Adra1A) (AID 2283296). In outline: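 Rat cortical membranes pretreated with chlorethyl clonidine; competitive radioligand displacement, 1 h. Filter-based scintillation counting. Primary screen in duplicate at 25 uM, actives followed in concentration series.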
In the case of `COc1cc(C(C)C)c2c(c1)S(=O)(=O)N(COc1cc(=O)n3cccc(OCCN4CCCCC4)c3n1)C2=O`, the molecule was classed as inactive.
Same read-out and setting: for `CCCCCCCC1CCC(=O)O1` (configuration not stated) the value was “inactive”; for `CCn1nc(C)c2c1C(=O)NCC(c1ccc(O)cc1)=N2`, “inactive”; for `CCc1ccc(O)c(C(C)(C)C)c1`, “inactive”.
With `c1ccc(C(O[C@@H]2CCCN(CCc3ccc4c(c3)OCO4)C2)c2ccccc2)cc1`, the AC50 is 11.3 µM (active).

The test system of a further assay is rat Adrenergic, Alpha 1B Receptor (Adra1B), gene 24173. Description: NVS_GPCR_rAdra1B: NovaScreen (NVS) G Protein-Coupled Receptor Assay for rat Adrenergic, Alpha 1B Receptor (Adra1B) (AID 2283297). An outline of the steps: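 Rat liver membranes, radioligand displacement with filter-based scintillation detection, 1 h incubation. Primary screen in duplicate at 25 uM; actives retested in concentration series; activity relative to DMSO.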
On to `COc1cc(C(C)C)c2c(c1)S(=O)(=O)N(COc1cc(=O)n3cccc(OCCN4CCCCC4)c3n1)C2=O`, for which the AC50 was 3.17 µM (active).
Consider `CCCCCCCCCC`, for which the molecule was classed as inactive.
The same measure, in the same setting: for `CCN(CC)C(=S)SSC(=S)N(CC)CC` the value was “inactive”; for `C=CCc1cc(S(=O)(=O)c2ccc(O)c(CC=C)c2)ccc1O`, “inactive”.
For the molecule `c1ccc(C(O[C@@H]2CCCN(CCc3ccc4c(c3)OCO4)C2)c2ccccc2)cc1`, the AC50 was 17 µM (active).
Take `CCCCCCCCCCCCCCCCOS(=O)(=O)O`: the AC50 was 12.5 µM (active).
